High-throughput results from PubChem BioAssay.
A selection: hits, their analogues and other compounds. The true share with any hit is near 21%.
MRP-1 activ: activators of MRP-1 | H69AR cells + doxorubicin, viability rescue, CellTiter-Glo | viability increase, % at 10 µM | actives 0.61% (n = 140,000);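 active = viability gain under doxorubicin at or above a set limit, the compound median plus 3 SD, cut at about 4.7% in these data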;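 also: MRP-1 overexpressing cells given doxorubicin 25 µM after compound pretreatment; 18-22 h compound pretreatment then 72 h with doxorubicin before readout; 0% = doxorubicin-only wells and 100% = vehicle-treated cells without doxorubicin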
CYP2C19 activ: activators of human cytochrome P450 2C19. recombinant CYP2C19, luciferin-H EGE luminescence; hits give high values; 0 = fully inhibited enzyme, 1 = untreated enzyme. activation factor at 5 µM. 96,000 tested, under 10 active. AID 1025;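 active = activation factor of at least 2 at 5 µM in the primary screen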;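 also: 0 = wells with 2.5 mM tranylcypromine and 1 = vehicle-only wells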
MRP resist rev: reverses drug resistance mediated by MRP; H69AR cells + 2 uM doxorubicin, CellTiter-Glo, 72 h; differential viability (reversal), % at 10 µM; actives 0.04% (n = 85,000);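 active = viability drop by adding the cancer drug above about 55%, with treated viability meeting a 40% cutoff, limit read from the data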;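 also: viability without doxorubicin minus viability with 2 µM doxorubicin for each compound; larger differential means the compound sensitizes cells more to doxorubicin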
CYP2C9 activ: CYP2C9 (human) activation; actives 1.4% (n = 96,000); recombinant CYP2C9, luciferin-H conversion, luminescence; hits give high values; factor 1 = untreated enzyme, 0 = blocked; activation factor at 5 µM;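 active = activation factor of 2 or more for CYP2C9 at a 5 µM dose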;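 also: 0 = sulfaphenazole-blocked wells and 1 = vehicle-only wells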
Target sequence (P11712 whole entry, looked up): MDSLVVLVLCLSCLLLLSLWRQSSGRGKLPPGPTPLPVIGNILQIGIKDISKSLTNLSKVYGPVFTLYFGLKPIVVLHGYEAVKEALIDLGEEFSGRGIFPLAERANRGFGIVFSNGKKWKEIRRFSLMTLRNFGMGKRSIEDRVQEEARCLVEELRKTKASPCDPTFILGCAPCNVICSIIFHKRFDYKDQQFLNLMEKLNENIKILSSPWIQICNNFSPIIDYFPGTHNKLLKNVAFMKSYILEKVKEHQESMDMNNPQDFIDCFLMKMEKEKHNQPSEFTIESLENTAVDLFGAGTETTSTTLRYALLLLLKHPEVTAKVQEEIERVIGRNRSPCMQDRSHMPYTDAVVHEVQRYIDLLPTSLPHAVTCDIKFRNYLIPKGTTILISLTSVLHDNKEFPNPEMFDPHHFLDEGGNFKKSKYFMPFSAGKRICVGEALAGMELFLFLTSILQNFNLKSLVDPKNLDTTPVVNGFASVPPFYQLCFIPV
CYP2C9 inh: inhibitors of human CYP2C9; CYP2C9 Supersomes, luciferin-H conversion, luminescence; inhibition, % at 5 µM; actives 20% (n = 96,000);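 active = blocking of liver enzyme CYP2C9 beyond about 50% at 5 µM, limit read from the data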
CYP2C19 inhib: blocks human cytochrome P450 2C19; P33261; CYP2C19 Supersomes, luciferin-H EGE luminescence, 30 min; inhibition, % at 5 µM; actives 21% (n = 96,000); AID 778;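 active = CYP2C19 inhibition above a set limit at 5 µM in the primary screen, cut at about 50% in these data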;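 also: plate controls were negative control wells for no effect and 2.5 mM tranylcypromine positive control for full effect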
Numbers without * were called inactive; · = no result shown.

SMILES	MRP-1 activ	CYP2C19 activ	MRP resist rev	CYP2C9 activ	CYP2C9 inh	CYP2C19 inhib
Cc1ccc(C(c2nnnn2CS(=O)(=O)c2ccc(C)cc2)N2CCN(c3ncccn3)CC2)cc1 (centres undefined)	10.6*	·	-8.3	·	·	·
CN1C(=C2C(=O)OC(C)(C)OC2=O)Sc2ccccc21	0.5	0.8	0.6	1.1	-11.4	17.2
O=C(COc1ccc2c(c1)CCC2)N1CCc2ccccc21	0.2	1	2.5	1.4	-42.2	3.1
CC1C(=O)CC(c2ccco2)NC1c1ccco1 (centres undefined)	-1.2	0.3	·	1.1	-7.9	69.1*
Cn1c(Cn2nnc3ccccc32)nnc1SCC(=O)Nc1nccs1	2.6	·	·	·	·	·
C=CCn1c(C)cc(C(=O)CSc2nc3ccccc3[nH]2)c1C	3.6	0.4	13.5	0.3	67.7*	61.5*
O=C(Cn1nc(C(F)(F)F)c2c1CCCC2)NCc1ccco1	-0.5	0.4	-1.0	2.1*	-106.7	55.7*
CCN(CCC(=O)Nc1cc([N+](=O)[O-])ccc1OC)Cc1ccccc1	-1.4	·	·	·	·	·
O=S(=O)(NC1CCCC1)c1cccc(-c2nnc(-c3ccccc3)o2)c1	1.4	0.7	-22.3	0.1	86.7*	34.5
Cc1ccc(SCC(=O)N(Cc2nc(-c3ccccc3)no2)C(C)C)cc1	-1.1	0.2	-3.0	0.2	78.8*	76.9*
COC(=O)Cn1c(CCS(=O)(=O)c2ccc(C)cc2)nc2ccccc21	-2.3	0.3	1.3	0.9	12.4	65.5*
COc1ccc(N2C(=O)c3ccccc3NC23CCCCC3)cc1	-0.5	0.5	-8.8	0.4	63.5*	48.6
Cc1sc2c(c1C)CN(Cc1ccco1)CN2C(=O)c1ccccc1	·	·	-7.7	·	·	·
Cc1nc(SCC(=O)Nc2cccc(Cl)c2)n[nH]1	-2.7	0.4	-20.7	0.8	22.7	63.6*
Cc1ccc([N+](=O)[O-])cc1-c1[nH]c(-c2ccc(O)c(O)c2)nc1-c1ccccc1	-1.6	0.5	-16.1	0.1	88.5*	51.6*
CC1=C(C(=O)OCCNC(=O)c2cccnc2)C(c2cccc([N+](=O)[O-])c2)C(C(=O)OCCN(C)C)=C(C)N1 (centres undefined)	-0.1	·	·	·	·	·
N#Cc1nc(Cc2ccccc2)oc1NCc1cccnc1	-1.3	·	·	·	·	·
COc1ccccc1CCC(=O)Nc1nc2ccccc2[nH]1	-2.4	0.4	-19.6	1	1.4	62.2*
CCC(C)c1ccc(NC(=O)COC(=O)C2=COCCO2)cc1 (centres undefined)	0.8	1.1	·	0.9	14.1	-6.1
Cc1ccc(S(=O)(=O)N(C)CC(=O)Nc2cccc3c2CCCC3)cc1	-1.0	0.6	·	1	-4.0	43.5
COc1ccc(Cl)cc1CSc1n[nH]c(C)n1	0.3	0.1	4.7	0.8	15.2	88.4*
C/C(N)=C(/C#N)C(=O)CSc1nc2ccc(C)cc2[nH]1	-5.0	0.1	1.4	0.4	62.6*	88.4*
Cc1ccsc1C1Nc2ccc3ncccc3c2C2=C1C(=O)CC(C)(C)C2 (centres undefined)	-6.0	0	·	0.2	80.0*	98.4*
CCOC(=O)c1[nH]c2ccc(OC)cc2c1NC(=O)c1ccc2c(c1)OCO2	-1.9	0.4	-8.1	0.7	34.6	61.6*
Cc1nc2scc(-c3ccco3)c2c(=O)n1/N=C/N(C)C	-2.0	0.4	-5.5	0.8	20.3	64.8*
SMILES	MRP-1 activ	CYP2C19 activ	MRP resist rev	CYP2C9 activ	CYP2C9 inh	CYP2C19 inhib
CCN1C(=O)c2cccc3c(S(=O)(=O)NCCCN4CCOCC4)ccc1c23	-1.9	0.5	10.7	0.5	46.1	54.0*
Cc1c(NC(=O)CCCCCN2C(=O)C3C4C=CC(C4)C3C2=O)c(=O)n(-c2ccccc2)n1C (centres undefined)	-0.5	1.2	-0.1	0.9	9.5	-15.2
OC(COc1ccccc1)Cn1c2ccccc2c2ccccc21 (centres undefined)	-3.6	·	·	·	·	·
CNc1ccc(C(O)(C(F)(F)F)C(F)(F)F)cc1C(O)(C(F)(F)F)C(F)(F)F	2.2	0.3	-23.9	0.5	52.9*	74.6*
CCCNC(=S)N(Cc1ccccc1)Cc1nc2ccccc2c(=O)[nH]1	-3.1	·	·	·	·	·
CC(=O)c1sc(NC(=O)C=C(C)C)nc1C	-1.0	0.8	7.8	0.6	35.8	21.6
O=C(Nc1nc2ccccc2[nH]1)c1ccc(F)cc1	-2.1	0.7	-15.3	0.9	14.3	33.3
O=C(Nc1cc(C(F)(F)F)ccc1N1CCOCC1)c1cccs1	-1.0	0.4	12.7	0.9	14.6	59.3*
COc1ccccc1NC(=O)Cn1ncc2c1-c1ccccc1OC2	-2.4	0.6	9.0	0.7	33.5	36.6
COc1ccc(C)cc1Cn1c(S(C)(=O)=O)nc2ccccc21	-4.8	0	44.6	0.4	61.8*	98.0*
O=C(CCc1c[nH]c2ccccc12)NCc1ccc2c(c1)OCO2	-0.2	0.1	-0.5	0.8	19.0	91.8*
Cc1cc(=O)[nH]c(S/C=C/c2ccccc2)n1	-1.1	0.8	-10.1	0.6	36.2	17.1
CC1=C(C)CS(=O)N(c2ccc(S(N)(=O)=O)cc2)C1 (centres undefined)	-0.1	0.6	4.2	2.4*	-142.1	37.3
CC(=O)Nc1ccccc1-c1nc2ccccc2nc1OCC(=O)c1ccc(Cl)cc1	2.0	·	·	·	·	·
Cc1ccc2c(c1)C(O)(CC(=O)c1ccc3c(c1)OCO3)C(=O)N2 (centres undefined)	-2.5	0.4	1.2	0.8	21.6	58.4*
Cc1cccc(N(C(=O)CCC(=O)Nc2cc(C)on2)C(C(=O)NC2CCCC2)c2ccncc2)c1 (centres undefined)	-1.4	0.2	-5.2	0.2	83.8*	81.0*
CSc1ccc(S(=O)(=O)Nc2ccc(NC(C)=O)cc2)cc1	-3.8	0	9.4	0.1	94.5*	99.9*
Cc1sc2ncnc(Oc3ccc(-n4ccnc4)cc3)c2c1C	-4.0	0	-22.6	0	98.6*	100.4*
CC(C)(C)C(=O)Nc1nc(C2CCCN2S(=O)(=O)c2ccc(Cl)cc2)cs1 (centres undefined)	-0.6	0	-8.1	0	100.2*	100.3*
COCCNC(=O)Nc1ccc2nc(-c3cccs3)c(-c3cccs3)nc2c1	0.0	1	-8.5	0.5	51.9*	2.2
O=C(c1ccc2c(c1)OCO2)N1CCN(c2ncccn2)CC1	0.7	·	·	·	·	·
COC(=O)C(C)Sc1snnc1-c1ccccc1 (centres undefined)	0.3	0.1	26.1	0.4	63.9*	91.8*
CC(C)(C)C(=O)[C@@H]1[C@@H]2C(=O)N(Cc3ccccc3)C(=O)[C@@H]2[C@H]2c3ccccc3C=CN12	-1.8	0.3	-1.4	0.2	75.3*	74.5*
CCN1CCN(c2nc3c(c(=O)[nH]c(=O)n3C)n2CCCSc2ncccn2)CC1	-2.1	1.2	9.1	1.1	-13.4	-16.2
Cc1ccc(C2C(C(=O)O)c3ccccc3C(=O)N2C)c(C)c1 (centres undefined)	-0.6	·	3.0	·	·	·
Cc1cnc(NC(=O)c2cc3c(C)nn(Cc4ccccc4Cl)c3s2)s1	-3.1	·	·	·	·	·
